# Only some compounds are listed: those with a hit (about 7.4% of all), similar ones and a draw of the others.
# FLuc modulator = firefly luciferase modulation, counter-screen for miR-21 project; purified FLuc, Km substrates, luminescence inhibition; Potency, µM (titrated, usually from 57.5 µM), for the others: at the top dose activity change, negative = inhibition, usual class: inhibitors; 360,000 compounds, 6.9% hits;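 also: plate controls were vehicle for no effect and reference inhibitor for full effect; nearly all actives have a fitted effect of over 55% in size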
# Target sequence (P08659 whole entry, looked up): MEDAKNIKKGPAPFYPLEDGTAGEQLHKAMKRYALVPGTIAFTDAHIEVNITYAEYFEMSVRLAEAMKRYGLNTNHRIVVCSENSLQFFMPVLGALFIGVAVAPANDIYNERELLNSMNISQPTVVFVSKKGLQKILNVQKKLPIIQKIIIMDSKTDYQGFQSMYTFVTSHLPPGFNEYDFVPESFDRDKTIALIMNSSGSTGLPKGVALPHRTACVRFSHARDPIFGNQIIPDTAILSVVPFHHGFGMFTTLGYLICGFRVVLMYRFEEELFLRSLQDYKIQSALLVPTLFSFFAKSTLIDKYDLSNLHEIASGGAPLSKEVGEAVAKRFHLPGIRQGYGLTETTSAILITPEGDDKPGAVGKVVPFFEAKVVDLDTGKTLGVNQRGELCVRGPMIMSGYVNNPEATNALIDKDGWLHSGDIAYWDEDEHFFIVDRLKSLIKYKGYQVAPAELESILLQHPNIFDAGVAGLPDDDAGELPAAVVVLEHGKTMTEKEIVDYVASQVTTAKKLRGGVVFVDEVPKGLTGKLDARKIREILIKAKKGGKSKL
#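 Biochemical qHTS of compounds, final roughly 60 µM downward over six points, against 10 nM purified firefly luciferase using Km concentrations of substrates (10 uM D-luciferin, 10 uM ATP) in Tris acetate pH 7.5 buffer; luminescence output.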
# SMN2 splice up = increases expression of the SMN2 splice variant. 210,000 compounds, 2.8% hits. Potency, µM (series often up to 46.1 µM), without a hit: at the highest dose activity change, positive = activation, actives largely listed as activators. HEK293 SMN2-luciferase splicing reporter, luminescence, 30-36 h; also: % of control where 0% means no effect; nearly all actives have a fitted effect of over 55% in size
#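 HEK293 cells carry an SMN2 […]–luciferase reporter in which exon 7 inclusion puts luciferase in frame. Cells were plated 10-12 h before compound addition, then incubated 30-36 h at 37C. ONE-Glo luminescence was read; sodium butyrate at 4.5 mM final served as control.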
# ELG1 genotoxic = induces genotoxicity in HEK293T cells with luciferase-tagged ELG1. 330,000 compounds, 1.3% hits. AID 504466. HEK293T ELG1-luciferase reporter, luminescence, 16 h. Potency, µM (titrated, usually from 46 µM), inactives show at the highest dose activity change, positive = activation, most hits filed as activators; also: % of control where 0% means no effect; nearly all actives have a fitted effect of over 60% in size
#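 Step 1: seed 2,000 HEK293T ELG1-luciferase cells per well. Step 2: add compound or DMSO, incubate 16 hr at 37 °C. Step 3: ONE-Glo, 30 min at room temperature, read luminescence.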
# Rab9 promoter act = Rab9 promoter activation. Huh7 Rab9 promoter-luciferase reporter, luminescence, 24 h. Potency, µM (titrated, usually from 9.22 µM), without a hit: at the top dose activation, negative = inhibition, most hits filed as activators. 320,000 compounds, 2.8% hits; also: % of control where 0% means no effect; nearly all actives have a fitted effect of over 60% in size
#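 Stable Rab9-luc Huh7, 1500 cells/well, 2 h settle; cmpd in DMSO, 24 h, 37 °C/5% CO2; luciferase reagent 10 min RT; luminescence.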
# NPC1 promoter act = activators of NPC1 promoter | Huh7 NPC1 promoter luciferase reporter, 24 h | 320,000 compounds, 2.4% hits | Potency, µM (titrated, usually from 9.22 µM), for the others: at the top dose activation, hits mostly activators; also: % of control where 0% means no effect; nearly all actives have a fitted effect of over 60% in size
#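 Quantitative HTS used a cell-based reporter: Huh7 cells stably bearing the NPC1 promoter upstream of luciferase were treated with compounds for 24 h, and promoter activation was read as luminescence.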
# p53 reactivation = restores transcriptional activity of mutant p53 | H1299 p53-A138V BP100-luciferase reporter, luminescence, 24 h | Potency, µM (series often up to 92.2 µM), without a hit: top-dose activity change, positive = activation, actives largely listed as activators | 320,000 compounds, 0.063% hits | AID 504706; also: % of control where 0% means no effect; nearly all actives have a fitted effect of over 45% in size
#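 p53-null H1299 cells stably carrying temperature-sensitive p53-A138V and a BP100-luciferase reporter were pinned with compounds (4-point, 1:5 series) and held 24 hrs at 37 deg C. Luminescence was read 10 min after detection reagent.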
# Active calls of the source: *; ? = inconclusive; nt = not tested or not shown; [ ] = remark or other dose. Calls follow the shape of the dose curve; as a rule, active = well fitted curve in the direction sought with a large enough effect; inconclusive = small, poorly fitted or top-dose-only effect, or another doubt; inactive = no such curve, though single readings can be large; an effect the other way counts as inactive or inconclusive. Potency is read from the fitted curve at half-maximal effect.
SMILES,FLuc modulator,SMN2 splice up,ELG1 genotoxic,Rab9 promoter act,NPC1 promoter act,p53 reactivation
S=C(Nc1ccc2c(c1)OCCO2)Nc1ccc2c(c1)OCO2,16.9µM*,?,?,3.98µM*,?,6.2%
COC(=O)c1ccc(NC(=O)CSc2ccccn2)cc1,?,-14.2%,?,13.1%,2.3%,10.0%
Cc1ccc(S(=O)(=O)Nc2cc(Cl)c3oc4c(c3c2)C(=O)CC(C)(C)C4)cc1,-6.1%,-4.1%,nt,nt,nt,nt
Cc1ccc(C(=O)O/N=C(\N)c2ccccn2)c(Cl)c1,0.019µM*,nt,?,0.708µM*,?,-10.3%
O=C(c1cc(-c2cccc(Cl)c2)on1)N1CCCCCC1,10.7µM*,nt,20.6µM*,2.82µM*,2.51µM*,?
Cc1ccc(C)c(N(C)C(=O)C2CCN(c3ncnc4c3nc3n4CCCCC3)CC2)c1,-2.2%,nt,nt,nt,nt,nt
Cc1cc(C(=O)Nc2cccc([N+](=O)[O-])c2C)cs1,-15.7%,nt,10.2%,12.9%,8.1%,-15.1%
Cc1ccc(CC(=O)O/N=C(\N)c2ccccn2)cc1,4.78µM*,nt,?,?,4.47µM*,3.2%
Cn1cc(Br)c(C(=O)Nc2ncc(Br)s2)n1,-16.0%,4.47µM*,?,2.51µM*,3.55µM*,4.7%
CCOc1ccc(CC(=O)Nc2c(C(=O)c3ccc(Cl)cc3)oc3ccccc23)cc1OCC,-0.8%,-6.3%,nt,nt,nt,nt
O=C(Nc1ccc(OCC(F)(F)C(F)F)c(C(F)(F)F)c1)c1ccccc1O,21.3µM*,-30.1%,13.9%,-35.2%,0.3%,5.2%
C=CCn1c(O)c(N=NC(=O)c2ccc3c(c2)OCO3)c2ccccc21,3.01µM*,-8.0%,4.9%,?,?,1.1%
C=CCOc1ccccc1C(=O)/C=C1/C(=O)Nc2ccccc21,?,nt,?,-4.8%,2.7%,-17.8%
CN(C)CCNc1ncnc2c1cnn2-c1cccc(Cl)c1,23.9µM*,nt,nt,nt,nt,nt
Nc1nnc(SCC(=O)Nc2ccc(S(=O)(=O)N3CCOCC3)cc2)s1,3.8%,14.4%,-2.6%,-5.4%,-4.5%,-1.4%
COc1ccc(OCCC(=O)Nc2nccs2)cc1,?,9.6%,7.8%,11.5%,0.6%,15.9%
CCN(CC)S(=O)(=O)c1cccc(NC(=O)c2ccc(Br)cc2)c1,?,-30.9%,-6.8%,-8.3%,-5.2%,-1.9%
Cn1cccc1C(=O)C(=O)Nc1ccc(F)c(F)c1,10.7µM*,11.2µM*,?,1.26µM*,2µM*,22.8%
COc1ccccc1OCCCCOc1ccccc1F,13.5µM*,-9.3%,7.8%,27.1%,25.3%,10.3%
COc1ccc(C(=O)Nc2nc(-c3ccc(Br)cc3)ns2)cc1,2.4%,nt,nt,nt,nt,nt
CC(C)C(=O)Nc1nnc(SCC(=O)NCc2ccco2)s1,-0.3%,-10.5%,2.3%,0.2%,-1.7%,-12.6%
CCNc1nc2c(c(=O)[nH]c(=O)n2C)n1Cc1ccc(F)cc1,1.8%,?,23.1µM*,-1.6%,-0.4%,-7.3%
CC(=O)c1ccc(NC(=O)c2ccn(C(=O)OCC(C)C)n2)cc1,19µM*,10µM*,?,?,3.98µM*,?
CC(=O)c1ccc(OCc2cc(C(=O)NC3CCCCC3)no2)cc1,?,nt,-6.1%,3.98µM*,3.55µM*,-13.5%
COc1ccc(OC)c(-n2c3c(cc(-c4nc(-c5ccc(Cl)cc5)cs4)c2=O)C(=O)CC(C)(C)C3)c1,-2.8%,-0.7%,nt,nt,nt,nt
SMILES,FLuc modulator,SMN2 splice up,ELG1 genotoxic,Rab9 promoter act,NPC1 promoter act,p53 reactivation
COc1ccccc1C(=O)N1CCc2ccccc21,5.1%,-7.9%,4.7%,-1.3%,-5.6%,-4.9%
CCOC(=O)c1ccccc1NC(=O)CSc1cn(CC(=O)N2CCCCCC2)c2ccccc12,-4.5%,nt,nt,nt,nt,nt
CC(C)(C)n1ncc2c(=O)n(CC(=O)c3ccc(Cl)cc3)cnc21,7.57µM*,17.8µM*,17.6%,3.16µM*,2.82µM*,?
Cc1nc(-c2ccc(F)cc2)c(CC(=O)N2CCN(S(=O)(=O)c3cccc(F)c3)CC2)s1,0.6%,nt,-29.6%,-3.0%,-3.9%,0.0%
COc1ccc(/C=C/C(=O)Nc2ccccc2C(=O)NCC(c2ccc(OC)cc2)N(C)C)cc1 (centres undefined),10.7µM*,nt,6.4%,20.6%,17.4%,?
Cc1ccc(N=CC2=C(O)CC(c3ccco3)CC2=O)cc1 (centres undefined),10.7µM*,-14.4%,8.2%,11.4%,0.8%,-7.0%
N#C/C(=C\c1cccs1)C(=O)c1ccccc1Cl,21.3µM*,nt,-10.3%,-5.9%,2.2%,-11.6%
COc1ccccc1/C=N/Nc1nccnc1Cl,12µM*,-21.3%,18.4µM*,?,27.4%,?
CC(NC(=O)CN1C(=O)NC2(CCCCCC2)C1=O)c1ccccc1 (centres undefined),nt,nt,3.2%,-3.4%,0.6%,?
c1ccc(-c2ccc(OCCCn3cncn3)cc2)cc1,16.9µM*,-6.8%,?,21.8%,25.6%,24.2%
O=[N+]([O-])c1cccc(S(=O)(=O)Nc2ccc(-c3ccc(N4CCOCC4)nn3)cc2)c1,21.3µM*,nt,-1.1%,0.7%,0.7%,6.8%
CCOc1ccccc1NC(=O)N1CCN(C)c2ncccc21,-0.4%,-19.0%,nt,nt,nt,nt
CCCN1CCC(=O)N(CCSc2ccc(NC(C)=O)cc2)CC1,-1.4%,nt,3.5%,-2.7%,1.0%,0.4%
CCOC(=O)c1sc(Nc2nc3c(OC)cccc3s2)nc1C,6.75µM*,?,?,?,?,?
CCC(=O)Nc1ccc(-c2nnc3c4ccccc4c(C)nn23)cc1,0.3%,8.0%,nt,nt,nt,nt
Cc1occc1C(=O)N/N=C/c1cccs1,?,24.7%,11.0%,?,?,19.9%
COc1ccc(Oc2ncc3ncc(=O)n(C[C@H]4CCCO4)c3n2)cc1,nt,-12.2%,nt,nt,nt,nt
O=C(C1CCCCC1)N(Cc1cccnc1)c1nc2c(F)cc(F)cc2s1,4.8%,nt,nt,nt,nt,nt
CCOC(=O)C1=CN(Cc2ccco2)S(=O)(=O)N(CC)C1c1ccc(C(F)(F)F)cc1 (centres undefined),nt,nt,0.6%,nt,nt,9.5%
O=C(CSc1nnc(NC(=O)c2ccc3c(c2)OCO3)s1)NCc1ccco1,0.757µM*,3.98µM*,?,0.708µM*,1.12µM*,-4.7%
COc1ccc(S(=O)(=O)Nc2cccc(-c3ccc(N4CCCCCC4)nn3)c2)cc1OC,6.01µM*,nt,17.6%,4.4%,17.8%,?
Cc1[nH]n(-c2cccc(Cl)c2)c(=O)c1C=NCc1ccco1,1.51µM*,12.6µM*,9.2µM*,1.12µM*,2µM*,0.6%
Cc1ccc(NC(=O)Nc2ccc(F)c(Cl)c2)cc1,4.26µM*,12.6µM*,8.1%,?,?,-5.5%
Cc1ccc(-n2nc3ccc(N)cc3n2)cc1,0.536µM*,3.16µM*,1.41µM*,0.501µM*,?,?

# Screens as filed in PubChem.
